From PubChem BioAssay (NCI) come the findings set out here.

The assay has as its system HL-60(TB) leukemia. Description: NCI-60 one-dose screen, 48 h (100 = growth as untreated, 0 = no growth, -100 = all killed).

SMILES strings stand for the structures. Where “and” joins values, the source holds several entries; their conditions need not be identical. Equal entries are not always repeated. This is part of a sample that, as a whole, favours compounds with a hit. Of some 83,000 tested, about 20% had one in any assay.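 A percent growth of 40 corresponds to 60% growth inhibition; 0 means no net growth; -100 means all cells died. Active threshold: below 10.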 Calls of active or inactive are those of the source.

For `CCN(CC)C(=O)/C=C(/C)c1ccccc1`, the growth (10 µM unless noted) was 101% (inactive).
The same measure, in the same setting: next, `Cc1ccc2c(C(C[N+](=O)[O-])c3ccccc3F)c(-c3ccccc3)[nH]c2c1` (stereo not drawn): 27.3% (inactive); `C=CCN(CCOC(=O)c1ccc([N+](=O)[O-])cc1)CCOC(=O)c1ccc([N+](=O)[O-])cc1`: 88.1% (inactive); `COc1ccc2nc(-c3ccc(Cl)cc3)cc(-c3nnc(SCC(=O)Nc4ccc(/C(C)=N\O)cc4)o3)c2c1`: 61.9% (inactive).
Consider `S=C(Nc1ccc(-c2nc(N3CCOCC3)c3cccn3n2)cc1)Nc1cccnc1`, for which the growth (10 µM unless noted) was 59.9% (inactive).
For `O=C1/C(=C\c2cn(-c3ccccc3)nc2-c2ccc(-c3cccs3)cc2)CCc2ccccc21`, the growth (10 µM unless noted) is 50.2% (inactive).
Same read-out and setting: in the case of `COc1cc(CNC(=O)CCCCC[P+](c2ccccc2)(c2ccccc2)c2ccccc2)c(OC)c2c1OCO2` it was -2.75% (active); in that of `O=Nc1ccc(Nc2ccccc2)cc1`, -1.72% (active).
Still for that read-out and setting: in the case of `O=C(Nc1ccccc1)Nc1cccc(Oc2nnc(Cl)c3ccccc23)c1` it was 12.1% (inactive).
Regarding `CC(=O)OC(OC(C)=O)C1CCCO1` (stereo not drawn), where the note is “10 µM unless noted”, the growth is 147% (inactive).
The same measure, in the same setting: in the case of `Cc1ccc2c3c(c(=O)[nH]c2c1)C1(C(C#N)=C(N)O3)c2cc(Br)ccc2-c2ccc(Br)cc21` it was 83.7% (inactive); in that of `COc1cc(C2CC(=O)c3c(C)nn(-c4nc5ccccc5[nH]4)c3C2)cc(OC)c1OC` (stereo not drawn), 132% (inactive).
Same read-out and setting: next, `CCOC(=O)C(=O)C(C(=O)OCC)c1ccccc1` (stereo not drawn): 95.6% (inactive).
Still for that read-out and setting: in the case of `CCCCC1CCCCN1C(=O)OCC` (stereo not drawn) it was 128% (inactive).
Turning to `C#CC(=O)Nc1cccc(Nc2nc3c(c(NCc4ccccc4)n2)CCCC3)c1`, the growth (10 µM unless noted) is -25.5% (active).
With `CC1CCC2(C(=O)O)CCC3(C)C(=CCC4C5(C)CCC(O)C(C)(C)C5CCC43C)C2C1C` (stereo not drawn), where the note is “10 µM unless noted”, the growth was 5.83% (active) and 40.2% (inactive).
Turning to `O=C(Nc1nc2ccc(F)cc2s1)c1cccnc1Nc1ccc(Cl)cc1`, the growth (10 µM unless noted) is 33.3% (inactive).
Still for that read-out and setting: next, `CC(C)(C)CC1(C)NC(=O)NC1=O` (stereo not drawn): 114% (inactive); `Clc1ccc2c(c1)C(N1CCNCC1)=Nc1ccccc1O2`: 50.7% (inactive); `O=C(Nc1ccc(-n2ccc3c(NC(=O)c4ccccc4)nccc32)cc1)c1ccc(N2CCOCC2)c(C(F)(F)F)c1`: 24.8% (inactive).
On to `O=C(Nc1ccccc1)Oc1c(Cl)c(Cl)c(Cl)c(Cl)c1Cl`, for which, under “10 µM unless noted”, the growth is 86.8% (inactive) and 92.2% (inactive).
The same measure, in the same setting: in the case of `O=C1CCN(Cc2ccccc2)C(=S)N1` it was 86.8% (inactive) and 113% (inactive).
Take `Cc1[nH]c(-c2nc3ccccc3[nH]2)c(C)c1C(=O)NC(C)C1CCCCC1` (stereo not drawn): the growth (10 µM) is 98.3% (inactive) and the growth (100 µM) is -83.4% (active).
With `O=C(Nc1nn(-c2ccc(Cl)cc2Cl)nc1-c1ccccc1)c1ccccc1`, the growth (10 µM unless noted) is 83.8% (inactive).
On to `CC(C)(C)c1cc(NC(=O)Cc2ccc(-c3cnc4cc(-c5cnn(CCN6CCOCC6)c5)ccc4n3)cc2)no1`, for which the growth runs as follows: (10 µM) 4.17% (active); (30 µM) 6.45% (active).
On to `O=[N+]([O-])c1ccc(Oc2ccccc2)cc1`, for which the growth (10 µM unless noted) was 96.8% (inactive) and 79.2% (inactive).
Consider `O=C(O)c1sccc1O`, for which the growth was 62.6% (inactive) (10 µM) and 3.63% (active) (100 µM).
Taken in the same sequence, the figures for `CC#C[C@]1(O)CC[C@H]2[C@@H]3CCC4=CC(=O)CCC4=C3[C@@H](c3ccc4c(c3)OCO4)C[C@@]21C` were 67.5% (inactive) and -22.9% (active).
Take `CCCCCCCCCCCCCCCc1ccc(Cl)c(O)c1Cl` (tested in a mixture with another compound): the growth reads like this: (0.25 µM) 18.3% (inactive); (10 µM) 118% (inactive).
On to `COc1cc(-n2nc(C(=O)Nc3ccc(C(=O)O)cc3)nc2-c2ccccc2)cc(OC)c1OC`, for which, for the setting “10 µM unless noted”, the growth was 103% (inactive).
As for `COc1ccc(C(=O)/C=C/c2ccc(OCc3cccc(C(F)(F)F)c3)c(OC)c2)cc1OC`, the growth runs as follows: (10 µM) 36.4% (inactive); (100 µM) -17.8% (active).
For the molecule `COc1ccc(C(=O)/C=C/c2ccc(OCc3ccc(Cl)cc3)cc2)cc1OC`, the growth (10 µM) was 81.2% (inactive) and the growth (100 µM) is 18.7% (inactive).
`CC(=O)/C=C/c1ccc(OCc2ccc(C(C)(C)C)cc2)cc1`: the growth (10 µM) is 59.5% (inactive) and the growth (100 µM) is -32.4% (active).
For the molecule `Cc1c2oc3c(C)ccc(C(=O)N[C@@H]4C(=O)N[C@H](C(C)C)C(=O)N5CCC[C@H]5C(=O)N(C)CC(=O)N(C)[C@@H](C(C)C)C(=O)O[C@H]4C)c3nc-2c(C(=O)N[C@@H]2C(=O)N[C@H](C(C)C)C(=O)N3CCC[C@H]3C(=O)N(C)CC(=O)N(C)[C@@H](C(C)C)C(=O)O[C@H]2C)c(N)c1=O`, the growth is, setting by setting: (0.0025 µM) 42.6% (inactive); (10 µM) -24.3% (active).
